Results: paper PMC4336329 (PLoS ONE, 2015)
Among all 310,000 compounds or so, about 2,200 (0.71%) showed an effect of 50% or more. Effects have a minus sign here. Shown is part of a subset that was picked to be rich in strong results.

Biological target: human ether-à-go-go-related gene (hERG) potassium channel (human, UniProt Q12809)
Assay: primary screen, population patch clamp on CHO cells stably expressing hERG; higher = less effect of the substance

human ether-à-go-go-related gene (hERG) potassium channel, sequence (Q12809 whole entry, looked up): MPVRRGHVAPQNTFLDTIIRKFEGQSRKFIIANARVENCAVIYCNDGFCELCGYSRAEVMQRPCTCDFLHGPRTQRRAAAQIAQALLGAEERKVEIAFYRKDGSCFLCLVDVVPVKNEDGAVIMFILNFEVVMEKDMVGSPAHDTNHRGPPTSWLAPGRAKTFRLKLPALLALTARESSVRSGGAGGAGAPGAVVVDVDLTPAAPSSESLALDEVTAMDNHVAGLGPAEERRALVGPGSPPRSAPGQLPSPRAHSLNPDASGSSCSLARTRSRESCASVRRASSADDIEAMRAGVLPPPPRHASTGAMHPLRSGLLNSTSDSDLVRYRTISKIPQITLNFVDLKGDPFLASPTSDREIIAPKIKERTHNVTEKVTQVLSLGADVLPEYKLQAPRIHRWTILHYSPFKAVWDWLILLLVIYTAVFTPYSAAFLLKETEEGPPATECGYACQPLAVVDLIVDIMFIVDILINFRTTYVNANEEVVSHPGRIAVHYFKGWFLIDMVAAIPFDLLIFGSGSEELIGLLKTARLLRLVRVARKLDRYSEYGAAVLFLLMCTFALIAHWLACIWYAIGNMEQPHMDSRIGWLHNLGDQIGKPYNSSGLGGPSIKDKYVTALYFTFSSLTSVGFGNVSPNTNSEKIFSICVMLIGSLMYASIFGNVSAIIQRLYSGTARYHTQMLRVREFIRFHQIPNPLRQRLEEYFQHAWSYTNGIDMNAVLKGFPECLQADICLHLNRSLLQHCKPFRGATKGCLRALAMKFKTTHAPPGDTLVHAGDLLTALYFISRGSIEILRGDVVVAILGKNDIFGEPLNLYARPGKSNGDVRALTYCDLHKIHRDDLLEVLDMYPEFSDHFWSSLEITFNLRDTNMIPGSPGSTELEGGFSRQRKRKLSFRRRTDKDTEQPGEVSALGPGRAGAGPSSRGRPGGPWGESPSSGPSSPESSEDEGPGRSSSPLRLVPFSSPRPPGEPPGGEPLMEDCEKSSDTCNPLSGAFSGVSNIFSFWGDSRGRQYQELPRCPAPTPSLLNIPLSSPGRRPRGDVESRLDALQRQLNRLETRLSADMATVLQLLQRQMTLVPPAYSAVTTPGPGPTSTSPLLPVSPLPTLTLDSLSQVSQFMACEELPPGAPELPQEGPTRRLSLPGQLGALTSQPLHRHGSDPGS

SMILES | hERG current change (%, negative = inhibition) at 1uM
Cc1cccc(C)c1NC(=O)c1c[nH]c2ccccc12 | 11.7%
Cc1cc(C(=O)CN2CCN(CC(=O)Nc3ccc(F)cc3)CC2)c(C)n1C1CC1 | -72.3%
CCOC(=O)C1(CC2CC2)CCN(Cc2cnc(N(C)C)s2)CC1 | 3.01%
CCCCCC(=O)N1CCN(CCN=CC2=C(O)CC(c3ccco3)CC2=O)CC1 (stereo not shown) | -74.7%
O=C1C=C(c2ccc(-c3ccccc3)cc2)C[C@@H](c2ccc(F)cc2)C1 | 6.09%
Cc1ccc(C)c(OCCC(=O)NNC(=O)c2ccccc2)c1 | 10.8%
CCCCCCCn1c(=N)n(CC(O)c2ccco2)c2ccccc21.Cl (stereo not shown) | -76.8%
O=C(c1ccc2c(c1)OCO2)C1CCCN(Cc2c(F)cccc2Cl)C1 (stereo not shown) | 0.9%
Cc1ccccc1NC(=O)/C(=C\c1cccs1)NC(=O)c1ccco1 | -3.3%
CCn1c(SCC(N)=O)nnc1-c1ccc(OC)c(OC)c1 | 19.4%
CC(NC(=O)COC(=O)/C=C/c1ccco1)c1ccccc1 (stereo not shown) | 8.61%
COc1cc(CN2CCN(Cc3ccc4cc(F)ccc4n3)CC2CCO)cc(OC)c1 (stereo not shown) | -21.6%
Cc1ccc(-c2noc(CN3CCCCC3)n2)cc1 | 31.5%
CCCOc1ccc(N2C(=O)CC(NCCNc3ccc([N+](=O)[O-])cn3)C2=O)cc1 (stereo not shown) | -57.8%
COc1ccccc1N1CCN(C(=O)c2cn(C)c3ccc(S(=O)(=O)N4CCOCC4)cc3c2=O)CC1 | 13.1%
O=C(CCC(=O)N1CCOc2ccc(Cl)cc21)NCCCN1CCN(Cc2ccccc2)CC1 | -63.7%
CC(C)C[C@@H](CSc1ccc(Br)cc1)N1CCN(CCc2ccccc2)CCC1=O | -28.9%
O=[N+]([O-])c1ccc(OCC(O)CN(C2CCCCC2)C2CCCCC2)cc1 (stereo not shown) | -80.4%
Cn1c2ccccc2n2c(=O)c(=O)n(CC(=O)N3CCCc4ccccc43)nc12 | -1.27%
CC1(c2ccc(OC(F)F)cc2)NC(=O)N(CC(=O)Nc2ccc(N3CCCCC3)cc2)C1=O (stereo not shown) | 18%
CC(=O)OC1CC[C@]2(C#N)[C@H]3CC[C@]4(C)[C@H](C5C=CC(=O)O5)CCC4(O)C3CCC2(O)C1 (stereo partly shown) | 12.9%
Cc1c(Cl)cccc1Nc1nc(N)nc(CSC(=S)N2CCOCC2)n1 | 8.31%

SMILES | hERG current change (%, negative = inhibition) at 1uM
Cc1c(C(=O)N2CCN(CCc3ccccn3)CC2)oc2ccc(F)cc12 | -61.3%
O=C(CCn1c(=O)[nH]c2ccsc2c1=O)N1CCN(c2cccc(Cl)c2)CC1 | -6.52%
COc1ccc(/C=N\NC(=O)c2ccccc2)cc1COc1ccc(F)cc1 | 4.81%
CN1CCCC(C(=O)c2ccc(Cl)cc2)C1 (stereo not shown) | -2.93%
CC(C)CC(=O)N1CCC(N(CCc2ccccc2)Cc2ccccc2)CC1.O=C(O)C(=O)O | 7.09%
Cl.O.O=C(c1ccc(F)cc1)C1CCN(CCn2c(=S)[nH]c3ccccc3c2=O)CC1 | -77.7%
CCc1cc2c(NCCO)ncnc2s1 | 14.1%
Cc1cc(C)c(S(=O)(=O)N2CCOC2CNC(=O)C(=O)NCCCN2CCCC2=O)c(C)c1 (stereo not shown) | 7.05%
O=C(c1ccc(F)cc1)N1CCN(Cc2ccccc2)CC1 | 10.5%
CC(C)(C)Sc1ccc([N+](=O)[O-])cc1C(=O)Nc1ccncc1 | 0.86%
COc1cc(OC)c2ccc(=O)oc2c1C(CCN1CCCC1)c1ccc2c(c1)OCO2 (stereo not shown) | -7.33%
CN1CCN(CC2(O)CCN(S(=O)(=O)c3ccc(Cl)cc3)CC2)CC1 | -9.27%
Cc1cccc(C(=O)NCCC(=O)NCc2ccccc2F)c1 | 5.88%
COc1cc(OC)cc(C(=O)NCC(=O)Nc2ccc(C)c(Cl)c2)c1 | 12.6%
CC1CC(C)CN(CCCNC(=O)Cn2cccc2C(=O)c2ccccc2)C1 (stereo not shown) | -25%
COc1ccccc1NS(=O)(=O)c1cc(NC(=O)C(C)(C)C)ccc1N1CCOCC1 | -4.51%
CC1CCCN(CCOCCOc2ccc(Br)cc2Cl)C1.O=C(O)C(=O)O (stereo not shown) | -7.22%
Cc1ccc(NC(=O)c2cc(NC(=O)CCC(=O)O)ccc2N2CCCCC2)cc1 | 11.9%
CCOC(=O)c1oc2ccccc2c1CN1CCCCC1.Cl | -9.66%
Cc1nc2ccccc2c(=O)n1NC(=O)/C=C/c1ccc(Br)cc1 | 2.25%
O=C(c1ccco1)N1CCN(c2nc3ccsc3c(=O)s2)CC1 | -74.5%
COc1ccc(-c2cc(=[NH+]c3cccc(C(=O)O)c3)c3cc(C)ccc3o2)cc1.[O-][Cl+3]([O-])([O-])[O-] | 6.72%

SMILES | hERG current change (%, negative = inhibition) at 1uM
CC(=O)N1CCC2(CC1)CC(=O)c1cc(Cl)ccc1O2 | -7.88%
O=C(NCc1ccon1)c1ccc(OC2CCN(CCc3ccccc3)CC2)cc1 | -26%
CCCN(C(=O)CSc1nnc2ccccn12)C1CCS(=O)(=O)C1 (stereo not shown) | 10.4%
Br.CCCCCN1C2=NCCN2c2ccccc21 | -58.9%
O=C(CN1C(=O)c2cccnc2Oc2ccc(Cl)cc21)Nc1ccc(F)cc1 | 14.1%
Cc1nn(CC(=O)Nc2ccc(N3CCOCC3)cc2)c(C)c1Cl | 19.7%
CCc1nnc(NC(=O)c2ccc(-c3ccccc3F)o2)s1 | 11.7%
O=C(O)C(=O)O.c1ccc(COc2ccc(OCCCCN3CCCC3)cc2)cc1 | -28.2%
Cl.OC(COc1ccc(F)cc1)CN1CCN(c2ccccc2F)CC1 (stereo not shown) | -49.5%
Cc1cc(Cl)ccc1OCCCC(=O)N1CCN(C)CC1 | 0.322%
N#Cc1cc2c(nc1SCC(=O)NCc1ccc3c(c1)OCO3)CCCCC2 | 1.91%
FC(F)(F)c1cccc(N2CCN(C(=S)NCC3CCCO3)CC2)c1 (stereo not shown) | 4.59%
NC(=O)CCCn1c(C(=O)c2ccc(Cl)cc2)c2ccc(C(F)(F)F)cc2[n+]1[O-] | -80.1%
NC(=O)CN1CCN(Cc2ccc3c(c2)OCO3)CC1 | 22.5%
CCOC(=O)c1cc2c(=O)n3cccc(C)c3nc2n(Cc2ccco2)c1=NC(=O)c1ccccc1 | 0.671%
Cn1c2ccccc2c2c(C(=O)NCc3ccco3)cn(C3CCCCC3)c(=O)c21 | 7.44%
COc1cccc(N2CCN(Cc3nc(N)nc(Nc4ccccc4)n3)CC2)c1 | -31.9%
Cc1ccc(C)c(-n2ccnc2SCC(=O)O)c1 | 14.4%
Cc1ccc(NC(=O)CSc2sc3c(O)cc(=O)[nH]c3c2C#N)c(F)c1 | -4.66%
Nc1nc(SCCC(F)=C(F)F)n[nH]1 | 4.82%
CCOc1ccc(C(=O)N2CCN(c3ccccc3)CC2)cc1OCC | 1.55%
Cc1nc(NC(=O)CC(C)C)sc1-c1csc(Nc2ccc(Cl)cc2)n1 | 12.5%

SMILES | hERG current change (%, negative = inhibition) at 1uM
C=CCOc1ccccc1CN1CCC(Oc2cc(C(=O)NC3CC3)ccc2OC)CC1 | -66.6%
CCOc1ccc2nc(NC(=O)c3cc([N+](=O)[O-])ccc3N3CCOCC3)sc2c1 | 8.4%
Cn1c(CSCc2ccccc2)nnc1SCC(=O)Nc1nccs1 | -17.6%
COc1ccc(NC(=O)C(=O)NCCN2CCN(C(=O)c3ccc(C)cc3)CC2)cc1 | -28.6%
CCCn1c(SCC(=O)Nc2nonc2C)nnc1-c1ccoc1C | 5.83%
Cc1nc2ccccc2cc1C(=O)Nc1ccccc1Cl | 3.5%
Cc1c(NC(=O)c2ccc3c4c(cccc24)CC3)c(=O)n(-c2ccccc2)n1C | 15.3%
COc1ccc(NC(=O)CSc2nc3ccccc3c(=O)n2CCCN2CCC(C)CC2)c(OC)c1 | -72.1%
COc1ccc(C(=O)c2c3ccc([N+](=O)[O-])cc3[n+]([O-])n2CCC[NH3+])cc1.[Cl-] | -13.5%
CCCSc1nc2c(c(=O)[nH]c(=O)n2C)n1Cc1ccccc1 | 2.13%
O=[N+]([O-])c1ccc(CN2CCOCCOCCOCC2)cc1 | -20.5%
Cn1c(SCC(=O)NC(=O)Nc2ccccc2)nnc1-c1ccncc1 | 9.09%
Cc1ccc(CNC(=O)c2cnccn2)cc1 | 11.4%
CCOc1ccc(Cc2noc3c2C(=O)CCC3)cc1OCC | 23.3%
CCOc1ccc(NC(=O)C(=O)NCCN2CCN(S(=O)(=O)c3ccc(C)cc3)CC2)cc1 | 11.6%
Clc1cccc(CSc2nnc(-c3cccnc3)n2Cc2ccco2)c1 | -61%
COc1ccc(CCN(C)Cc2ccc(F)cc2F)cc1OC | -2.08%
COc1ccc(F)cc1C(=O)C1CCCN(Cc2cccn2-c2ccccn2)C1 (stereo not shown) | -89.9%
CN1/C(=C\C=C\C2=[N+](C)c3ccc4ccccc4c3C2(C)C)C(C)(C)c2ccccc21.[O-][Cl+3]([O-])([O-])[O-] | -43.6%
COC(=O)c1cc2occc2n1CC(=O)Nc1ccc(OC)c(OC)c1OC | 11.1%
CC(=O)Nc1ccc(S(=O)(=O)NCc2ccc(C(=O)NCCCN3CCC(C)CC3)cc2)cc1 | 16.7%
CCOC(=O)C1(CCOc2ccccc2)CCN(Cc2ccc(OC)c(COC)c2)CC1 | -77.3%
